Hit rate of the full screen: of about 5,500 compounds, about 2,000 (36%) were called active. Inconclusive results (about 18%) are left out. Cut-off read from the data, not from the text of the source: active = normalized growth mostly below about 0.91 (no sharp cut-off); inconclusive = no clear call, values can overlap the other calls; inactive = mostly above about 0.92. The list shows a part of the results.
Experiment: chemical genetic growth profiling, strain panel (AID 1159580);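 note: tested at 20 µM; growth read once vehicle control cultures reached saturation at 30 °C; 1 = growth at the plate median or of vehicle wells; lower values mean less growth of the strain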
Settings: growth OD

Measured: normalized growth

O=C(/C=C/c1ccccc1)c1ccc(O)cc1
active: S. cerevisiae deletion strains, locus YJR075W, strain HOC1, hits give low values 0.681 | S. cerevisiae deletion strains, locus YKL009W, strain mrt4, hits give low values 0.829 | S. cerevisiae deletion strains, locus YKL068W, hits give low values 0.912 | S. cerevisiae deletion strains, locus YKL085W, strain MDH1 (second series), hits give low values 0.923 | S. cerevisiae deletion strains, locus YKL085W, strain MDH1, hits give low values 0.923 | S. cerevisiae deletion strains, locus YKL160W, strain elf1, hits give low values 0.144 | S. cerevisiae deletion strains, locus YKR001C, strain vps1, hits give low values 0.299 | S. cerevisiae deletion strains, locus YKR026C, strain gcn3, hits give low values 0.292 | S. cerevisiae deletion strains, locus YKR091W, strain srl3, hits give low values 0.509 | S. cerevisiae deletion strains, locus YLL001W, strain dnm1, hits give low values 0.366 | S. cerevisiae deletion strains, locus YLL026W, hits give low values 0.173 | S. cerevisiae deletion strains, locus YLL041C, strain sdh2, hits give low values 0.218 | S. cerevisiae deletion strains, locus YLR027C, strain aat2, hits give low values 0.0836 | S. cerevisiae deletion strains, locus YLR039C, strain RIC1, hits give low values 0.202 | S. cerevisiae deletion strains, locus YLR058C, strain SHM2, hits give low values 0.765 | S. cerevisiae deletion strains, locus YLR102C, strain apc9, hits give low values 0.922 | S. cerevisiae deletion strains, locus YLR221C, strain rsa3, hits give low values 0.0804 | S. cerevisiae deletion strains, locus YLR258W, strain gsy2, hits give low values 0.237 | S. cerevisiae deletion strains, locus YLR262C, strain YPT6 (second series), hits give low values 0.17 | S. cerevisiae deletion strains, locus YLR262C, strain YPT6, hits give low values 0.248 | S. cerevisiae deletion strains, locus YLR268W, strain sec22, hits give low values 0.723 | S. cerevisiae deletion strains, locus YLR320W, strain mms22, hits give low values 0.0946 | S. cerevisiae deletion strains, locus YLR330W, strain CHS5, hits give low values 0.59 | S. cerevisiae deletion strains, locus YLR342W, strain FKS1 (second series), hits give low values 0.569 | S. cerevisiae deletion strains, locus YLR342W, strain FKS1, hits give low values 0.193 | S. cerevisiae deletion strains, locus YLR357W, strain rsc2, hits give low values 0.46 | S. cerevisiae deletion strains, locus YLR370C, strain arc18, hits give low values 0.447 | S. cerevisiae deletion strains, locus YLR371W, strain rom2, hits give low values 0.714 | S. cerevisiae deletion strains, locus YLR384C, strain iki3, hits give low values 0.462 | S. cerevisiae deletion strains, locus YLR418C, strain cdc73, hits give low values 0.301 | S. cerevisiae deletion strains, locus YML016C, strain PPZ1, hits give low values 0.896 | S. cerevisiae deletion strains, locus YML032C, strain rad52, hits give low values 0.814 | S. cerevisiae deletion strains, locus YML120C, strain ndi1, hits give low values 0.0894 | S. cerevisiae deletion strains, locus YML124C, strain tub3, hits give low values 0.913 | S. cerevisiae deletion strains, locus YMR058W, strain fet3, hits give low values 0.0951 | S. cerevisiae deletion strains, locus YMR078C, strain ctf18, hits give low values 0.676 | S. cerevisiae deletion strains, locus YMR125W, strain sto1, hits give low values 0.101 | S. cerevisiae deletion strains, locus YMR129W, hits give low values 0.222 | S. cerevisiae deletion strains, locus YMR205C, strain PFK2, hits give low values 0.124 | S. cerevisiae deletion strains, locus YMR223W, strain ubp8, hits give low values 0.852 | S. cerevisiae deletion strains, locus YMR231W, strain pep5, hits give low values 0.512 | S. cerevisiae deletion strains, locus YMR263W, strain SAP30, hits give low values 0.798 | S. cerevisiae deletion strains, locus YMR307W, strain GAS1, hits give low values 0.401 | S. cerevisiae deletion strains, locus YNL067W, strain RPL9B, hits give low values 0.719 | S. cerevisiae deletion strains, locus YNL071W, strain lat1, hits give low values 0.0619 | S. cerevisiae deletion strains, locus YNL128W, strain TEP1, hits give low values 0.734 | S. cerevisiae deletion strains, locus YNL153C, strain GIM3, hits give low values 0.492 | S. cerevisiae deletion strains, locus YNL209W, strain ssb2, hits give low values 0.593 | S. cerevisiae deletion strains, locus YNL233W, strain BNI4, hits give low values 0.621 | S. cerevisiae deletion strains, locus YNL248C, strain rpa49, hits give low values 0.0935 | S. cerevisiae deletion strains, locus YNL271C, strain bni1, hits give low values 0.878 | S. cerevisiae deletion strains, locus YNL298W, strain CLA4, hits give low values 0.824 | S. cerevisiae deletion strains, locus YNL307C, strain MCK1, hits give low values 0.162 | S. cerevisiae deletion strains, locus YNL322C, strain KRE1 (second series), hits give low values 0.231 | S. cerevisiae deletion strains, locus YNL322C, strain KRE1, hits give low values 0.77 | S. cerevisiae deletion strains, locus YNR049C, strain mso1, hits give low values 0.454 | S. cerevisiae deletion strains, locus YNR052C, strain pop2, hits give low values 0.866 | S. cerevisiae deletion strains, locus YOL006C, strain TOP1, hits give low values 0.347 | S. cerevisiae deletion strains, locus YOL147C, strain pex11, hits give low values 0.706 | S. cerevisiae deletion strains, locus YOR001W, strain rrp6, hits give low values 0.189 | S. cerevisiae deletion strains, locus YOR061W, strain CKA2, hits give low values 0.877 | S. cerevisiae deletion strains, locus YOR069W, strain VPS5, hits give low values 0.827 | S. cerevisiae deletion strains, locus YOR070C, strain gyp1, hits give low values 0.26 | S. cerevisiae deletion strains, locus YOR080W, strain dia2, hits give low values 0.514 | S. cerevisiae deletion strains, locus YOR083W, strain WHI5, hits give low values 0.312 | S. cerevisiae deletion strains, locus YOR106W, strain vam3, hits give low values 0.241 | S. cerevisiae deletion strains, locus YOR136W, strain idh2, hits give low values 0.914 | S. cerevisiae deletion strains, locus YOR144C, strain elg1, hits give low values 0.88 | S. cerevisiae deletion strains, locus YOR184W, strain ser1, hits give low values 0.459 | S. cerevisiae deletion strains, locus YOR265W, strain rbl2, hits give low values 0.295 | S. cerevisiae deletion strains, locus YOR270C, strain vph1, hits give low values 0.143 | S. cerevisiae deletion strains, locus YOR290C, strain snf2, hits give low values 0.14 | S. cerevisiae deletion strains, locus YOR316C, strain cot1, hits give low values 0.917 | S. cerevisiae deletion strains, locus YPL051W, strain arl3, hits give low values 0.213 | S. cerevisiae deletion strains, locus YPL055C, strain LGE1, hits give low values 0.558 | S. cerevisiae deletion strains, locus YPL078C, strain atp4, hits give low values 0.209 | S. cerevisiae deletion strains, locus YPL106C, strain sse1, hits give low values 0.503 | S. cerevisiae deletion strains, locus YPL240C, strain hsp82, hits give low values 0.149 | S. cerevisiae deletion strains, locus YPL241C, strain CIN2, hits give low values 0.763 | S. cerevisiae deletion strains, locus YPR119W, strain clb2, hits give low values 0.905 | S. cerevisiae deletion strains, locus YPR141C, strain kar3, hits give low values 0.907 | S. cerevisiae deletion strains, locus YPR163C, strain tif3, hits give low values 0.369 | S. cerevisiae deletion strains, locus YPR167C, strain met16, hits give low values 0.898 | S. cerevisiae deletion strains, strain wtn01, hits give low values 0.78 | S. cerevisiae strains, strain wild type, hits give low values 0.518
inactive: S. cerevisiae deletion strains, locus YLR113W, strain HOG1, hits give low values 0.964 | S. cerevisiae deletion strains, locus YNL183C, strain NPR1, hits give low values 0.901 | S. cerevisiae deletion strains, locus YNL250W, strain rad50, hits give low values 0.924 | S. cerevisiae deletion strains, locus YOL012C, strain htz1 0.327 | S. cerevisiae deletion strains, locus YOR231W, strain MKK1, hits give low values 0.948 | S. cerevisiae deletion strains, locus YPL256C, strain CLN2, hits give low values 0.978

Source: PubChem BioAssay AID1159580 (chemical genetic matrix, 2015)
